A selection: hits, their analogues and other compounds. The true share with any hit is near 2.3%.
Nrf2 activator: Nrf2 pathway activation; AREc32 ARE-luciferase reporter (MCF7-derived line), luminescence, 24 h; Potency, µM (highest dose often 46.1 µM), inactives show at the top dose activation, most hits filed as activators; actives 0.31% (n = 410,000); also: potency is read from the fitted curve at half-maximal effect; % of control where 0% means no effect; nearly all actives have a fitted effect of over 65% in size
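For detection, Steady-Glo was added and plates sat 30 min at RT; before that, AREc32_Fluc cells grown overnight in OPTI-MEM/5% FBS had been treated with 23 nL compound for 24 hr at 37 deg C.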
Anesthetic bind: binds horse apoferritin like a general anesthetic; P02791; apoferritin/1-aminoanthracene competitive binding, fluorescence; Potency, µM (top dose mostly 77.5 µM), inactives show at the top dose activity change, negative = displacement, most hits filed as inhibitors; actives 0.074% (n = 350,000); AID 485281; also: potency is read from the fitted curve at half-maximal effect; % is scaled to controls: 0 for no effect and ±100 for the full control effect; nearly all actives have a fitted effect of over 20% in size
Target sequence (P02791 2-175 limits assumed): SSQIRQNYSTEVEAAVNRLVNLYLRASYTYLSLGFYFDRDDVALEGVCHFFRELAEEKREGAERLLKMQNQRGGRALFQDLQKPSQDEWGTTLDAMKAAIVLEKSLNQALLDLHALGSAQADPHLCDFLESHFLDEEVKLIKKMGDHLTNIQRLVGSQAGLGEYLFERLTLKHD
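Steps: apoferritin (10 uM) was premixed with half-saturated 1-AMA in PBS, compounds were pin-transferred, plates stood 10 min at room temperature, fluorescence was read at 380/535 nm, and curves were fitted with a Hill equation.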
Nrf2 block: inhibitors of Nrf2 signaling; Potency, µM (doses to about 46 µM), for inactives: at the top dose activity change, negative = inhibition, actives largely listed as inhibitors; actives 2.1% (n = 360,000); A549 ARE-Fluc reporter, luciferase luminescence, 18-24 h; also: potency is read from the fitted curve at half-maximal effect; % is scaled to controls: 0 for no effect and ±100 for the full control effect; nearly all actives have a fitted effect of over 60% in size
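Cells were seeded and rested 2 h, then exposed to compounds for 18-24 h. CellTiter-Fluor was read first as a viability measure. BugLite was added 15 min before the final luminescent read of ARE-luciferase activity in A549 cells.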
Giardia killer: kills Giardia lamblia. Giardia lamblia trophozoite viability. activity change, % at 7.66 µM, hits read low. actives 0.15% (n = 340,000); in the data active = activity change below about -80%; inconclusive = between about -30% and that limit;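 also: parasites exposed to compound for two days anaerobically before the ATP read; % is scaled to controls: 0 for no effect and ±100 for the full control effect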
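Luminescent ATP signal served as the viability read-out, measured 15-30 min after adding ATP detection reagent to trophozoites that had been incubated with compounds for 48 hrs at 37 deg C anaerobically at 100 cells/well.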
IDH1 R132H inh: blocks human mutant IDH1 R132H enzyme; Potency, µM (highest dose often 76.6 µM), inactives show at the top dose activity change, negative = inhibition, actives largely listed as inhibitors; O75874; AID 602179; actives 0.093% (n = 390,000); IDH1-R132H enzyme, NADPH consumption, diaphorase/resazurin fluorescence; also: potency is read from the fitted curve at half-maximal effect; % is scaled to controls: 0 for no effect and ±100 for the full control effect; nearly all actives have a fitted effect of over 65% in size
Target sequence (O75874 whole entry R132H, stated change not applied): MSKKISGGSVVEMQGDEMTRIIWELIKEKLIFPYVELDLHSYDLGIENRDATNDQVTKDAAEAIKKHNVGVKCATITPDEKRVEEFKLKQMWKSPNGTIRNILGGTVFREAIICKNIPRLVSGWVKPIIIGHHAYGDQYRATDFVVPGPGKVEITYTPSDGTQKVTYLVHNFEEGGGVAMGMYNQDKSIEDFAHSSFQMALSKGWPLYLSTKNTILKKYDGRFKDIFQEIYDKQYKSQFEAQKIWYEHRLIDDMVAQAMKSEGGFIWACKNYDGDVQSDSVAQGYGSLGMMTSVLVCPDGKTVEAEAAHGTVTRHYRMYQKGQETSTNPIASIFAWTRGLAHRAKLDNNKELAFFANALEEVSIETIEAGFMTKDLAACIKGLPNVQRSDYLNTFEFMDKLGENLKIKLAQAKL
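IDH1-R132H (0.5 ug/mL dispensed) in pH 7.5 Tris buffer was preincubated 30 min with compound, then given a substrate mix of 0.016 mM NADPH and 2 mM alpha-KG for 80 min at room temperature; remaining NADPH was read by diaphorase/resazurin fluorescence.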
A549 tox: A549 cytotoxicity, counter-screen for Nrf2 inhibitors | A549 ARE-Fluc cells, CellTiter-Fluor viability, 18-24 h | Potency, µM (highest dose often 46 µM), for the others: top-dose activity change, negative = cytotoxicity, usual class: inhibitors | actives 0.16% (n = 390,000) | AID 504648; also: potency is read from the fitted curve at half-maximal effect; % is scaled to controls: 0 for no effect and ±100 for the full control effect
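A549 ARE_Fluc cells in 5% FBS OPTI-MEM were exposed to compounds in concentration-response for 18-24 h at 37 deg C. Viability was read by CellTiter-Fluor fluorescence (Ex 405/Em 525) after 30 min, before the luciferase read.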
The depositor's hits bear a star; ? = inconclusive; · = not tested or not shown; [ ] = remark or other dose. Unless noted, calls follow the shape of the dose curve; as a rule, active = well fitted curve in the direction sought with a large enough effect; inconclusive = small, poorly fitted or top-dose-only effect, or another doubt; inactive = no such curve, though single readings can be large; an effect the other way counts as inactive or inconclusive.

SMILES | Nrf2 activator | Anesthetic bind | Nrf2 block | Giardia killer | IDH1 R132H inh | A549 tox
CCOCCCNC(=O)c1ccc(-n2c(-c3ccccc3)cc3c2CCCC3)cc1 | 11µM* | 18% | ? | · | -2% | -6%
O=C(Nc1cccnc1Cl)c1cc(-c2ccco2)on1 | 10µM* | -18% | ? | -19 | -6% | 1%
COc1cc(COc2cc(N)c(Cl)cc2C(=O)CCC2CCN(CCNS(C)(=O)=O)CC2)cc(OC)c1 | · | -15% | · | · | · | ·
Cc1ccc(NC(=O)c2cc3ccccn3n2)cc1F | 7% | 3% | ? | · | 29% | -13%
COC(=O)C1=C(C(=O)OC)[C@@H]2N(Cc3ccccc3)c3ccccc3[C@@]23C[C@@H](C(=O)OC)N(C(=O)c2cccs2)C3=N1 | 2% | 8% | 29µM* | 6 | -17% | ?
O=C(Nc1ccc(N2CCOCC2)cc1)c1ccc([N+](=O)[O-])o1 | ? | -10% | ? | -85* | 3% | -9%
C=C(C)CNC(=S)NN=C1c2ccccc2-c2ccccc21 | 8% | -19% | ? | -4 | -1% | -6%
CCc1nn(CC(=O)NCCc2ccc(Cl)cc2)c(=O)c2cc3ccccc3n12 | 3% | -3% | 2% | · | 0% | -2%
CC(=O)Nc1nc(-c2ccccc2)nc(-c2ccccc2OC(C)=O)n1 | 23% | -12% | 13µM* | 8 | 0% | -25%
COc1ccc(CCNC(=O)c2ccc(-c3ccc([N+](=O)[O-])cc3)o2)cc1OC | 1% | -2% | 26µM* | -5 | 6% | -2%
CCCc1nc2ccccc2c(=O)n1NC(=O)c1c(O)c2ccccc2n(C)c1=O | 0% | 9% | 18µM* | 0 | 1% | -22%
O=C1C2Cc3c([nH]c4ccccc34)C(c3ccccc3)N2C(=O)C2Cc3c([nH]c4ccccc34)C(c3ccccc3)N12 (stereo unspecified) | · | -7%[15.3 µM] | · | · | · | ·
CC(=O)OCC(=O)C1(O)CCC2C3CC(C)C4=CC(=O)C=CC4(C)C3(F)C(O)CC21C (stereo unspecified) | 1% | · | 0.058µM* | -7 | -5% | 4%
Nc1ncc(-c2cccc(-c3nn4c(=O)cc(N5CCNCC5)nc4s3)c2)cn1 | · | · | 3% | · | · | -5%
COc1ccc(/C=C/C(=O)c2ccc([N+](=O)[O-])o2)cc1 | ? | · | -3% | -21 | -3%[38.3 µM] | -1%
CC1(c2nnnn2Cc2ccccc2)CCC(=O)N1CCCn1ccnc1 (stereo unspecified) | -1% | · | · | · | · | ·
OC(c1ccccc1)(c1nc(-c2cc3ccccc3o2)cs1)C(F)(F)F (stereo unspecified) | 0% | · | · | · | · | ·
CN(C)c1ccc(/C=C/c2cc[n+](C)cc2)cc1 | 3% | -21% | 4.1µM* | -3 | 0% | 21µM*
O=C(NC(NC(=S)Nc1cccc(C(=O)O)c1)C(Cl)(Cl)Cl)OCc1ccccc1 (stereo unspecified) | -1% | -14% | 13% | -1 | 18% | 9%
Cn1c(N/N=C/c2cccs2)cc(=O)n(C)c1=O | 7.9µM* | -9% | 5% | -14 | -4% | -8%
NC(=O)C1CCN(c2oc(-c3ccc(F)cc3)nc2S(=O)(=O)c2ccccc2)CC1 | -1% | · | 4% | -4 | 0% | -2%
CCOCCCNC(=O)c1cc2c(=O)[nH]c3ccccc3c2n1C | 0% | 25% | 3% | · | 10% | 28%
O=C1CCc2cc(S(=O)(=O)Nc3ccc4c(c3)OCCO4)ccc2N1 | · | · | ? | · | · | 8%
CCc1ccc2[nH]c(=O)c(C3C(C#N)=C(N)Oc4c3ccc3cccnc43)cc2c1 (stereo unspecified) | 0% | ? | 15µM* | 40 | -20% | ?
COc1ccc(CCNC(=O)CCS(=O)(=O)c2cc3c(cc2Cl)NC(=O)CO3)cc1OC | -2% | -4% | ? | · | -12% | 10%
SMILES | Nrf2 activator | Anesthetic bind | Nrf2 block | Giardia killer | IDH1 R132H inh | A549 tox
O=C(N/N=C/c1ccccn1)c1cc(-c2ccc(Br)cc2)nc2ccccc12 | 0% | -17% | 13µM* | -10 | 6% | ?
O=[N+]([O-])c1nn(-c2ccc3c(c2)OCCO3)n(O)c1=NCc1ccccc1Cl | 1% | -19% | ? | ? | 12% | 8%
COC(=O)c1sc(-c2ccc(Cl)cc2)cc1NC(=O)/C=C/C(=O)O | 8.9µM* | 1% | ? | -11 | 1% | -15%
COc1ccccc1NS(=O)(=O)c1cn(C)c(C)n1 | 0% | 56% | · | · | 12% | 1%
O=C(CSc1nc2ccccc2c(=O)n1Cc1ccco1)c1ccc(F)cc1 | 0% | ? | 12µM* | 2 | 3% | 2%[1.84 µM]
COc1ccccc1NS(=O)(=O)c1ccc2oc(SCc3ccc(F)cc3)nc2c1 | 3% | 48% | 23µM* | -4 | 4% | -17%
O=C(NCc1ccc2c(c1)OCO2)C(=O)NCC1OCCN1S(=O)(=O)c1ccc(Cl)cc1 (stereo unspecified) | 0% | -17% | 26µM* | -25 | 6% | -5%
Cc1ccc(S(=O)(=O)N2CCOCC2)cc1NC(=O)COc1cccc(-n2cnnn2)c1 | 3% | · | -7% | -8 | 1% | -4%
Cc1ccc(NC(=O)c2ccc(Cl)c(S(=O)(=O)N3CCCCCC3)c2)nc1 | 0% | · | 23µM* | -16 | -8% | ?
O=C(Nc1ccc(F)cc1)Nc1ccc(N2CCCC2)c(S(=O)(=O)Nc2ccccc2Cl)c1 | 3% | 49% | 23µM* | 20 | 2% | ?
CNC(=O)COc1ccccc1C(=O)Nc1ccc2c(c1)oc1ccccc12 | -2% | 47% | 7.3µM* | 29 | 13% | 2%
COc1ccc(NC(=O)COc2ccc(N(C)S(=O)(=O)c3ccc(C)cc3)cc2)cc1 | 4% | -2% | ? | -17 | 2% | -10%
CCc1nc2c(OCCn3cccc3)cccn2c1N(C=O)Cc1ccccc1 | 1% | · | · | · | · | ·
CCc1cccc(C)c1NC(=O)CSc1nnc(CCCOc2ccc(Cl)cc2Cl)n1C | 4% | -9% | 16µM* | 19 | 3% | -14%
CCCc1nc(SC)ncc1C(=O)N1CCN(c2ccc(Cl)cc2)CC1 | 7% | ? | 3% | · | 27% | -2%
COc1cc(-c2nc(C(=O)NC3CCCCC3)cc3c2[nH]c2ccccc23)cc(OC)c1OC | 6% | 376% | 9.2µM* | 6 | -11% | -8%

Compound activity (PubChem BioAssay)
